# Screens from PubChem BioAssay.
# Anthrax LF inh2: inhibitors of Bacillus anthracis lethal factor protease. AID 588501. inhibition, % at 10 µM. multiplex microsphere protease cleavage assay, LF. actives 0.12% (n = 360,000). P15917; note: plate controls were buffer without enzyme for full effect and enzyme alone for no effect
# MazEF act: increases E. coli MazEF RNase cleavage of RNA. P0AE70. FAM/BHQ RNA-DNA oligo cleavage fluorescence, 5 h. AID 504720. actives 0.32% (n = 350,000). activation, % at 20 µM; in the data active = activation above about 50%
# Target sequence (P0AE70 whole entry, looked up): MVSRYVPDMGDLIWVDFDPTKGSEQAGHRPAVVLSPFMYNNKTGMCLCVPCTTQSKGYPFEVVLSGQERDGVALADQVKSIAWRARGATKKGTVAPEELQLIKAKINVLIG
# BoNT-F LC inh: inhibitors of Botulinum neurotoxin F light chain protease; Multiplex microsphere protease cleavage assay, flow cytometry; inhibition, % at 10 µM; actives 0.22% (n = 360,000); AID 588497; in the data active = inhibition above about 35%, passing the limit was not always enough; inconclusive = no clear call, values can overlap the other calls; note: plate controls were buffer without enzyme for full effect and enzyme alone for no effect
# Bead autofluor: counter-screen for toxin protease inhibitors: compound fluorescence; compound autofluorescence counterscreen, microsphere flow cytometry; active compounds read high; fluorescence intensity (concentration not given with the values); actives 3.1% (n = 360,000); in the data active = fluorescence intensity above about 16000; inconclusive = no clear call, values can overlap the other calls
# BoNT-A LC inh2: BoNT A light chain protease inhibition. multiplex microsphere protease substrate cleavage, flow cytometry. inhibition, % at 10 µM. actives 0.17% (n = 360,000). AID 588499; note: plate controls were buffer without enzyme for full effect and enzyme alone for no effect
# The depositor's hits bear a star; u = inconclusive; x = no result shown. In the library only some 3.6% were active in any assay of this set; here they are far more common. Cut-off read from the data, not from the text of the source, unless noted: active = inhibition above about 30%; inconclusive = no clear call, values can overlap the other calls; inactive = below that.
SMILES,Anthrax LF inh2,MazEF act,BoNT-F LC inh,Bead autofluor,BoNT-A LC inh2
O=C(C[C@@H]1C[C@H]2c3cc(NC(=O)C4CCC4)ccc3O[C@H]2[C@@H](CO)O1)NCc1ccc(-c2ccccc2)cc1,-8,-1,-1,4168,0
COc1ccc2cc3cc(C(=O)NCc4ccco4)oc3nc2c1,0,4,-2,4386,0
Cc1cc(C)n2nc(C(=O)Nc3ccc4c(c3)OCO4)cc2n1,-5,-3,0,22219*,2
O=C(Nc1ccc2c(c1)OCCO2)C1CCN(S(=O)(=O)c2cccs2)CC1,2,-1,-3,23275*,u
COc1ccc(OC)c(C2=Nn3c(nnc3C3CCCCC3)SC2)c1,8,5,-8,2896,1
COc1ccc(OC)c(C2=NOC(C(=O)Nc3ccccc3SC)C2)c1 (stereo not given),6,-11,-9,4527,0
CCc1cc(-c2cnnn2Cc2ccccc2)ccc1-c1cn(CC(C)C)nn1,-11,4,0,2907,0
COc1ccc(NS(=O)(=O)c2ccc(C)c(C(=O)N(C)Cc3ccc(C)cc3)c2)cc1,x,-2,x,x,x
OCC1OC(n2cnc3c(/C=C(\O)c4ccccc4)ncnc32)C(O)C1O (stereo not given),0,3,2,4158,1
O=C(OCC(=O)N1CCN(c2ccccc2)CC1)c1cc(Cl)ccc1[N+](=O)[O-],-2,2,-7,5467,-2
COc1ccc([C@H]2N[C@]3(CCCN(Cc4ccccc4)C3=O)[C@H]3C(=O)N(C)C(=O)[C@@H]23)cc1,-9,10,-5,2963,0
Cc1ccc(CNC(=O)CCC(=O)c2cccs2)cc1,-1,7,2,22864*,2
COc1ccc(-c2ccc(C(=O)NCc3cccs3)c3occc23)c(C)c1,-8,x,4,4077,0
CCC(SC1=N/C(=C/c2ccccc2)C(=O)N1c1ccccc1)C(=O)Nc1cc(C)on1 (stereo not given),-5,10,5,9422,0
CC(=O)c1cc2c(cc1NC(=O)CCn1cnnn1)OCO2,-2,8,10,2827,1
COc1ccc(NC(=O)CN(C)C(C)C(=O)NC(=O)NC2CCCCC2)cc1 (stereo not given),-3,2,-5,4563,-2
COc1ccc(C2=NOC(C(=O)NC3CCCCC3)C2)cc1OC (stereo not given),-2,-3,3,23218*,0
CCOc1ccc(NC(=O)CC2C(=O)N(c3ccccc3)C(=O)N2Cc2ccccn2)cc1 (stereo not given),-1,4,5,22858*,u
O=C(CNS(=O)(=O)c1ccc2ccccc2c1)OCC(=O)c1ccc(Br)s1,-2,-29,7,18275*,5
O=C(COC(=O)Cc1c(F)cccc1Cl)NC(=O)Nc1ccccc1F,8,10,-8,6643,-1
CCC(=O)N(CCC1(C(C)C)CCOC(C)(C)C1)Cc1ccco1 (stereo not given),-6,9,0,15431,2
COc1ccccc1-n1c(SCC(=O)Nc2ccccc2F)nc2[nH]ncc2c1=O,0,3,-2,16242*,u
CCOc1cccc(C(=O)N(Cc2ccc(F)cc2)C2CCS(=O)(=O)C2)c1 (stereo not given),0,12,-2,21464*,u
O=P(Nc1cccnc1)(Oc1ccccc1Cl)Oc1ccccc1Cl,30*,13,86*,7876,7
CNC(=O)C1=C(C)n2c(nc3ccccc32)NC1c1ccc(OC)cc1 (stereo not given),-4,-2,-3,7418,1
SMILES,Anthrax LF inh2,MazEF act,BoNT-F LC inh,Bead autofluor,BoNT-A LC inh2
Cn1c(-c2cccc([N+](=O)[O-])c2)cnc1NCc1cccc(F)c1,-18,-18,u,3712,-4
CCCc1nnc(NC(=O)c2cccc(OC)c2)s1,0,3,8,21067*,u
Cc1ccc(C=C2C(=O)c3ccccc3C2=O)o1,-10,91*,-13,8062,-2
CCOC(=O)c1cnc(-n2cc(C)cn2)nc1NCc1ccc2c(c1)OCO2,0,-5,-2,21542*,u
C=CCc1cccc2cc(C(=O)NCc3cccnc3)c(=O)oc12,-2,4,-7,10185,0
CCCCCC(=O)N1C[C@H](O)[C@@H](n2cc(COC(=O)c3ccccc3)nn2)C[C@@H]1c1ccc(Cl)cc1,0,8,-2,3824,0
N#CC(c1ccccc1)C(CC(=O)c1ccccc1)c1ccccc1 (stereo not given),-3,6,-2,3846,0
CC(C)OC(=O)c1c2c(n3ccccc13)C(=O)c1ccccc1C2=O,38*,175*,23,5595,79*
COc1ccc(CNC(=O)CSc2nnc(-c3ccc(NC(C)=O)cc3)n2C)cc1,-7,-4,3,17726*,5
COc1ccc2c(c1)C(C1=C(O)CC(C)(C)CC1=O)C1=C(CC(C)(C)CC1=O)O2 (stereo not given),-4,5,-4,24480*,-4
C=CCn1cc(/C=C2\SC(N3CCOCC3)=NC2=O)c2ccccc21,x,14,x,x,x
Cc1ccc([C@H]2C(C(=O)O)=CC[C@@H](c3ccc4c(c3)OCO4)N2S(=O)(=O)c2ccc(C)cc2)cc1,0,2,10,3633,0
CC1(c2cccs2)CC(c2cccs2)=C(C#N)C(=O)N1 (stereo not given),-1,1,-5,22806*,-2
Cc1nn2c(C)nc3sc4c(c3c2nc1=O)CC(C)(C)OC4,1,7,-6,25222*,-6
CSc1ccc(-c2cc3c(c4c2ccn4C)C2CCC3C2)cc1 (stereo not given),1,x,-17,6020,1
CC(=O)c1ccc(-n2c(CCC(=O)O)ccc2-c2cccs2)cc1,0,5,-1,9453,1
CCOC(=O)c1c(C)cc2c(CO)n[nH]c(=O)c2c1C,5,-2,-2,3695,0
Cc1cc(Nc2ccc(Cl)cc2)nc(N)n1,-4,3,0,21661*,1
O=C(NNC(=O)c1ccco1)c1cccc([N+](=O)[O-])c1,2,1,38*,4513,-1
Cc1ccc2cc(CN(CC3CCCO3)S(=O)(=O)c3ccccc3)c3nnnn3c2c1 (stereo not given),-6,-2,10,17821*,10
COc1ccccc1N(C)c1cc2c(c3c1ccn3C)C1CCC2C1 (stereo not given),-12,x,-5,5804,-1
CCc1nnc(NC(=O)CN2CCCC(C)C2)s1 (stereo not given),-2,11,-12,3989,-1
CNC(=O)C[C@H]1C(=O)N(CCc2ccccc2)C[C@@H]1C,-2,1,0,3902,0
CC1(C(=O)Nc2cccc(OC(F)(F)F)c2)Cc2c(-c3ccc4c(c3)OCO4)ccnc2O1 (stereo not given),-6,x,-1,2956,0
C=C(C)CSc1nnc(-c2cccc(Cl)c2)n1N,-3,3,5,21220*,4
O=C(NC1CCN(Cc2ccc(Cl)cc2)CC1)c1cn(-c2ccccc2)nc1-c1cccnc1,-9,-5,7,21980*,0
CC1(NC(=O)c2cc(S(=O)(=O)N3CCCCC3)ccc2Cl)CCS(=O)(=O)C1 (stereo not given),0,-1,-1,24171*,-2
